Test results published in PubChem BioAssay AID1159580 (chemical genetic matrix, 2015).
Among all 5,500 compounds or so, about 2,000 (36%) were called active. Another 18% or so got no clear call; they are omitted. No stated cut-off is given here; in the data, active means normalized growth mostly below about 0.91 (no sharp cut-off); inconclusive means no clear call, values can overlap the other calls; inactive means mostly above about 0.92. Some of the results follow.

Test: chemical genetic growth profiling, strain panel (AID 1159580);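 further: tested at 20 µM; growth read once vehicle control cultures reached saturation at 30 °C; 1 = growth at the plate median or of vehicle wells; lower values mean less growth of the strain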
Conditions: growth OD

Measured: normalized growth

COc1c2ccoc2nc2c(OC)c(OCC(O)C(C)(C)O)ccc12 (configuration not stated)
inactive: S. cerevisiae deletion strains, locus YJR075W, strain HOC1, active compounds read low 1.07 | S. cerevisiae deletion strains, locus YKL009W, strain mrt4, active compounds read low 0.944 | S. cerevisiae deletion strains, locus YKL068W, active compounds read low 0.978 | S. cerevisiae deletion strains, locus YKL085W, strain MDH1 (second series), active compounds read low 1 | S. cerevisiae deletion strains, locus YKL085W, strain MDH1, active compounds read low 1 | S. cerevisiae deletion strains, locus YKL160W, strain elf1, active compounds read low 1.03 | S. cerevisiae deletion strains, locus YKL190W, strain CNB1, active compounds read low 0.979 | S. cerevisiae deletion strains, locus YKR001C, strain vps1, active compounds read low 0.985 | S. cerevisiae deletion strains, locus YKR026C, strain gcn3, active compounds read low 1.02 | S. cerevisiae deletion strains, locus YKR091W, strain srl3, active compounds read low 1.01 | S. cerevisiae deletion strains, locus YLL001W, strain dnm1, active compounds read low 1.03 | S. cerevisiae deletion strains, locus YLL026W, active compounds read low 1.01 | S. cerevisiae deletion strains, locus YLL041C, strain sdh2, active compounds read low 1.02 | S. cerevisiae deletion strains, locus YLR027C, strain aat2, active compounds read low 1.03 | S. cerevisiae deletion strains, locus YLR039C, strain RIC1, active compounds read low 0.974 | S. cerevisiae deletion strains, locus YLR058C, strain SHM2, active compounds read low 0.991 | S. cerevisiae deletion strains, locus YLR102C, strain apc9, active compounds read low 0.99 | S. cerevisiae deletion strains, locus YLR113W, strain HOG1, active compounds read low 1.03 | S. cerevisiae deletion strains, locus YLR221C, strain rsa3, active compounds read low 1.03 | S. cerevisiae deletion strains, locus YLR258W, strain gsy2, active compounds read low 1.02 | S. cerevisiae deletion strains, locus YLR262C, strain YPT6 (second series), active compounds read low 1.04 | S. cerevisiae deletion strains, locus YLR262C, strain YPT6, active compounds read low 0.938 | S. cerevisiae deletion strains, locus YLR268W, strain sec22, active compounds read low 1.02 | S. cerevisiae deletion strains, locus YLR320W, strain mms22, active compounds read low 1.03 | S. cerevisiae deletion strains, locus YLR330W, strain CHS5, active compounds read low 0.992 | S. cerevisiae deletion strains, locus YLR342W, strain FKS1 (second series), active compounds read low 0.992 | S. cerevisiae deletion strains, locus YLR342W, strain FKS1, active compounds read low 1.02 | S. cerevisiae deletion strains, locus YLR357W, strain rsc2, active compounds read low 1.06 | S. cerevisiae deletion strains, locus YLR370C, strain arc18, active compounds read low 1.01 | S. cerevisiae deletion strains, locus YLR371W, strain rom2, active compounds read low 0.976 | S. cerevisiae deletion strains, locus YLR384C, strain iki3, active compounds read low 1 | S. cerevisiae deletion strains, locus YLR418C, strain cdc73, active compounds read low 1.04 | S. cerevisiae deletion strains, locus YML016C, strain PPZ1, active compounds read low 0.99 | S. cerevisiae deletion strains, locus YML032C, strain rad52, active compounds read low 0.974 | S. cerevisiae deletion strains, locus YML120C, strain ndi1, active compounds read low 1.02 | S. cerevisiae deletion strains, locus YML124C, strain tub3, active compounds read low 0.99 | S. cerevisiae deletion strains, locus YMR058W, strain fet3, active compounds read low 1.03 | S. cerevisiae deletion strains, locus YMR078C, strain ctf18, active compounds read low 0.97 | S. cerevisiae deletion strains, locus YMR125W, strain sto1, active compounds read low 1.04 | S. cerevisiae deletion strains, locus YMR129W, active compounds read low 1.01 | S. cerevisiae deletion strains, locus YMR205C, strain PFK2, active compounds read low 1.04 | S. cerevisiae deletion strains, locus YMR223W, strain ubp8, active compounds read low 0.961 | S. cerevisiae deletion strains, locus YMR231W, strain pep5, active compounds read low 1 | S. cerevisiae deletion strains, locus YMR263W, strain SAP30, active compounds read low 1.01 | S. cerevisiae deletion strains, locus YMR307W, strain GAS1, active compounds read low 0.941 | S. cerevisiae deletion strains, locus YNL067W, strain RPL9B, active compounds read low 1.03 | S. cerevisiae deletion strains, locus YNL071W, strain lat1, active compounds read low 1.02 | S. cerevisiae deletion strains, locus YNL128W, strain TEP1, active compounds read low 1.01 | S. cerevisiae deletion strains, locus YNL153C, strain GIM3, active compounds read low 1.02 | S. cerevisiae deletion strains, locus YNL183C, strain NPR1, active compounds read low 0.985 | S. cerevisiae deletion strains, locus YNL209W, strain ssb2, active compounds read low 1.02 | S. cerevisiae deletion strains, locus YNL233W, strain BNI4, active compounds read low 1.02 | S. cerevisiae deletion strains, locus YNL248C, strain rpa49, active compounds read low 1.02 | S. cerevisiae deletion strains, locus YNL250W, strain rad50, active compounds read low 0.989 | S. cerevisiae deletion strains, locus YNL271C, strain bni1, active compounds read low 0.989 | S. cerevisiae deletion strains, locus YNL298W, strain CLA4, active compounds read low 0.975 | S. cerevisiae deletion strains, locus YNL307C, strain MCK1, active compounds read low 0.976 | S. cerevisiae deletion strains, locus YNL322C, strain KRE1 (second series), active compounds read low 1.03 | S. cerevisiae deletion strains, locus YNL322C, strain KRE1, active compounds read low 0.995 | S. cerevisiae deletion strains, locus YNR049C, strain mso1, active compounds read low 1.02 | S. cerevisiae deletion strains, locus YNR052C, strain pop2, active compounds read low 0.962 | S. cerevisiae deletion strains, locus YOL006C, strain TOP1, active compounds read low 1.01 | S. cerevisiae deletion strains, locus YOL012C, strain htz1 1.86 | S. cerevisiae deletion strains, locus YOL147C, strain pex11, active compounds read low 0.996 | S. cerevisiae deletion strains, locus YOR001W, strain rrp6, active compounds read low 1.02 | S. cerevisiae deletion strains, locus YOR061W, strain CKA2, active compounds read low 0.997 | S. cerevisiae deletion strains, locus YOR069W, strain VPS5, active compounds read low 0.99 | S. cerevisiae deletion strains, locus YOR070C, strain gyp1, active compounds read low 1 | S. cerevisiae deletion strains, locus YOR080W, strain dia2, active compounds read low 0.999 | S. cerevisiae deletion strains, locus YOR083W, strain WHI5, active compounds read low 1.03 | S. cerevisiae deletion strains, locus YOR106W, strain vam3, active compounds read low 1.04 | S. cerevisiae deletion strains, locus YOR136W, strain idh2, active compounds read low 0.982 | S. cerevisiae deletion strains, locus YOR144C, strain elg1, active compounds read low 0.978 | S. cerevisiae deletion strains, locus YOR184W, strain ser1, active compounds read low 0.946 | S. cerevisiae deletion strains, locus YOR231W, strain MKK1, active compounds read low 1.01 | S. cerevisiae deletion strains, locus YOR265W, strain rbl2, active compounds read low 1 | S. cerevisiae deletion strains, locus YOR270C, strain vph1, active compounds read low 1.07 | S. cerevisiae deletion strains, locus YOR290C, strain snf2, active compounds read low 1.02 | S. cerevisiae deletion strains, locus YOR316C, strain cot1, active compounds read low 0.99 | S. cerevisiae deletion strains, locus YPL051W, strain arl3, active compounds read low 1.05 | S. cerevisiae deletion strains, locus YPL055C, strain LGE1, active compounds read low 1.03 | S. cerevisiae deletion strains, locus YPL078C, strain atp4, active compounds read low 1.03 | S. cerevisiae deletion strains, locus YPL106C, strain sse1, active compounds read low 1.02 | S. cerevisiae deletion strains, locus YPL240C, strain hsp82, active compounds read low 1 | S. cerevisiae deletion strains, locus YPL241C, strain CIN2, active compounds read low 0.992 | S. cerevisiae deletion strains, locus YPL256C, strain CLN2, active compounds read low 1.03 | S. cerevisiae deletion strains, locus YPR119W, strain clb2, active compounds read low 0.998 | S. cerevisiae deletion strains, locus YPR141C, strain kar3, active compounds read low 0.995 | S. cerevisiae deletion strains, locus YPR163C, strain tif3, active compounds read low 0.98 | S. cerevisiae deletion strains, locus YPR167C, strain met16, active compounds read low 0.992 | S. cerevisiae deletion strains, strain wtn01, active compounds read low 1.02 | S. cerevisiae strains, strain wild type, active compounds read low 0.996
